Source: PubChem
The list is not random: actives were taken first. Their share in the collection is about 4.6%.
Wee1 stabilizer = human Wee1 degradation inhibition, primary screen | HeLa Luc-Wee1K328M stability, luciferase luminescence; 100% = proteasome inhibitor MG132 effect | reporter increase, % at 5 µM | 1.2% of 220,000 active;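 active means activation above the mean of all tested compounds plus 3 SD, set per screening run, cut at about 8.8% in these data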;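 further: cells exposed to compound for 20 h before luminescence read; 0% = DMSO alone and 100% = MG132 at 30 µM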
ssDAF12 agonist = S. stercoralis DAF-12 activation, primary screen. HEK293 ssDAF-12/GRIP1 lit1-tk-luc reporter, luminescence; % of 3 µM dafachronic acid response. activation, % at 6.8 µM. 1% of 370,000 active. AID 652126;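 active means activation above the mean over all tested compounds plus 3 SD, cut at about 0.9% in these data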;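 further: 0% = DMSO-only wells and 100% = 3 µM delta7-dafachronic acid wells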
DAX1 inh-1 = inhibitors of human orphan nuclear receptor DAX1 (NR0B1); P51843; HEK293 Gal4-DAX1 luciferase reporter, luminescence; inhibition, % at 6.75 µM; 0.99% of 340,000 active; AID 504766;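 active means inhibition above the mean over all tested compounds plus 3 SD, cut at about 4.2% in these data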;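 further: 0% = DAX1-transfected cells with DMSO and 100% = empty-vector control cells with DMSO; inhibition shows as a rise in luminescence from relieved DAX1 repression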
Target sequence (P51843 207-470 limits assumed): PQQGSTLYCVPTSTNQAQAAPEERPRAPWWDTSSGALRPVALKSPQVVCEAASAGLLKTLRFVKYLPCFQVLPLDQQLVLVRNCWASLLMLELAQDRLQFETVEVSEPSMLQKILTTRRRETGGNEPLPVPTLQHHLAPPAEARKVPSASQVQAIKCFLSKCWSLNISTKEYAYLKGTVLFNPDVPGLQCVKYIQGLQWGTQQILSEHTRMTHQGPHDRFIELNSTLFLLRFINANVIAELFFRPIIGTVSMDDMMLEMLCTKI
hgDAF-12 ag = activates the H. glycines DAF-12 receptor ligand-binding domain. HEK293 GAL4-hgDAF12 UAS-luciferase reporter, agonist luminescence; normalized to butyrate control. activation, % at 6.8 µM. 1.8% of 370,000 active. AID 687014;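 active means activation above a cutoff set at the mean of all screened compounds plus 3 SD, cut at about 10% in these data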;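 further: 0% = DMSO wells and 100% = sodium butyrate wells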
hcDAF12 agonist = activators of H. contortus DAF-12 nuclear receptor | 1.4% of 370,000 active | activation, % at 6.8 µM | HEK293 hcDAF-12 lit1-tk-luc reporter, luminescence; 0% DMSO, 100% Δ7-dafachronic acid | AID 652067;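 active means activation above the mean of all tested compounds plus 3 SD, cut at about 5.5% in these data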;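 further: 100% = response to 3 µM Δ7-dafachronic acid high control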
DAX1 inh-2 = DAX1 (NR0B1) inhibition, primary screen. HEK293T StAR-luciferase reporter, SF-1/DAX-1 repression relief. inhibition, % at 6.8 µM. 1.1% of 370,000 active. AID 652010;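 active means inhibition above the mean over all tested compounds plus 3 SD, cut at about 3.6% in these data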;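 further: 0% = DAX-1 cells with DMSO and 100% = cells lacking DAX-1 with DMSO; higher inhibition means more luminescence from relief of DAX-1 repression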
LXR ag = counter-screen for hcDAF-12 agonists: agonists of human LXR-beta; AID 743027; 3,400 tested, under 10 active; HEK293 Gal4-LXR tk-luc reporter, luminescence, 24 h; normalized: DMSO 0%, positive control 100%; activation, % at 6.8 µM; shares compounds with hcDAF12 agonist;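 active means mean percent activation of the reporter above a cutoff set as the average over tested compounds plus their standard deviation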
hcDAF12 conf = hcDAF-12 agonism, confirmation assay; 61% of 3,400 active; shares compounds with hcDAF12 agonist; activation, % at 6.8 µM; HEK293 hcDAF-12 lit1-tk-luc reporter, luminescence; % of Δ7-dafachronic acid response;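 active means mean activation across triplicate tests above the threshold derived from the earlier primary screen, cut at about 5.5% in these data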;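 further: 0% = DMSO only wells and 100% = 3 µM Δ7-dafachronic acid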
hgDAF12 ag = hgDAF-12 agonism, confirmation assay. shares compounds with hgDAF-12 ag. HEK293 GAL4-hgDAF12 luciferase reporter, agonist mode; percent of butyrate response. activation, % at 6.8 µM. 80% of 3,300 active. AID 743050;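 active means mean activation over triplicate wells above the hit cutoff derived from the earlier primary screen, cut at about 11% in these data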;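 further: 0% = DMSO low control and 100% = 2 mM sodium butyrate high control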
LXRb DAF12 ctr = counter-screen for DAF-12 agonists: agonists of human LXR-beta | AID 743051 | shares compounds with hgDAF-12 ag | HEK293 Gal4-LXR luciferase reporter, 24 h | 3,300 tested, under 10 active | activation, % at 6.8 µM;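 active means mean activation of the triplicate above a set limit carried over from the primary screen, none filed active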
The depositor's hits bear a star; x = not tested or not shown.

SMILES | Wee1 stabilizer | ssDAF12 agonist | DAX1 inh-1 | hgDAF-12 ag | hcDAF12 agonist | DAX1 inh-2 | LXR ag | hcDAF12 conf | hgDAF12 ag | LXRb DAF12 ctr
C=CCNc1ncnc2c1cnn2-c1ccc(OC)cc1 | 2 | 0.9* | 4 | 14* | 6.6* | 4.3* | 2 | 5.8* | 17* | 1
O=C(N/N=C/c1ccncc1)C1C2CCCCCCC21 (centres undefined) | -3 | -1 | -1 | -2 | 0 | 0 | x | x | x | x
Cc1ccc(/C(N)=N/OC(=O)c2ccco2)cc1 | 2 | 1.2* | 0 | 14* | 7.8* | 4.2* | 1 | 5 | 19* | 1
CCc1ccc(NC(=O)COc2ccc(F)cc2C(=O)c2cnn(-c3ccccc3)c2)cc1 | 6 | 1 | 2 | 18* | 12* | 2 | 0 | 7.8* | 7 | 0
CCn1c(C)nnc1SCC(=O)Nc1nccs1 | x | 0 | -1 | -1 | 3 | 0 | x | x | x | x
O=C1CSCc2nc3ccccc3n21 | x | 0 | 1 | 0 | 4 | 0 | x | x | x | x
O=C(Nc1ccc(F)cc1)OCc1cn(Cc2cccc(Cl)c2)nn1 | x | -1 | x | -1 | -2 | 0 | x | x | x | x
Cc1cc(-c2ccc(N3CCOCC3)cc2)nc2ccccc12 | 4 | 0.9* | 1 | 20* | 15* | 3 | 1 | 7.9* | 14* | 1
Cc1ccc(-c2csc(NC(=O)/C=C/c3ccco3)c2C(=O)O)cc1 | 1 | 0 | 1 | 14* | 11* | 3 | 1 | 6.0* | 11* | 1
O=c1c2ccccc2oc2cc(NCCCn3ccnc3)ccc12 | x | 1.2* | 1 | 14* | 7.2* | 3.7* | 1 | 5 | 17* | 1
CCOCCCNC(=O)/C(C#N)=C/c1cc(OC)c(O)c([N+](=O)[O-])c1 | 0 | -1 | -3 | 1 | -1 | -2 | x | x | x | x
COc1ccc(CCNc2cc(C)nc3c(-c4ccccc4)cnn23)cc1OC | 2 | -2 | -2 | -5 | -2 | 0 | x | x | x | x
Oc1ccc(N=Nc2ccc3ccccc3c2)cc1 | x | 1 | 3 | 16* | 7.1* | 3 | 1 | 4 | 20* | 1
Cc1ccc(Cl)c(NC(=O)COC(=O)c2nn(C)c(=O)c3ccccc23)c1Cl | x | 0 | 0 | -2 | -1 | 0 | x | x | x | x
CCOc1ncccc1C(=O)OCC(=O)NCc1ccccc1 | x | -1 | 1 | 0 | 2 | 0 | x | x | x | x
Cc1ccc(NC(=O)CSCc2ccco2)cc1 | -1 | 1.3* | 1 | 17* | 8.0* | 0 | 1 | 4 | 13* | 0
Cc1cccc(/C(N)=N/OC(=O)c2ccco2)c1 | 5 | 1.4* | 1 | 18* | 6.6* | 3.7* | 1 | 4 | 19* | 1
NS(=O)(=O)c1ccc(NC(=O)CSc2nc3ccccc3c(=O)n2-c2ccc(Br)cc2)cc1 | x | -2 | x | -3 | -2 | -1 | x | x | x | x
Cc1cccc(-n2ncc3c(N4CCC(C)CC4)ncnc32)c1 | 0 | 0 | 3 | 24* | 6.6* | 7.6* | 2 | 6.2* | 13* | 1
N/C(=N\OC(=O)c1cccs1)c1ccccc1 | 3 | 2.3* | 2 | 16* | 7.4* | 1 | 1 | 3 | 15* | 1
